Records with an inconclusive call do not appear. Entries that show only a call come without a potency. Calls of active or inactive are those of the source. Calls follow the shape of the full dose curve; tested in HEK293 reporter line.
Potency is read from the fitted curve at half-maximal effect.

The test is described as follows: qHTS for Inhibitors of the Functional Ribonucleoprotein Complex (vRNP) of Lassa (LASV) Arenavirus: Viability assay - alamar blue signal for LASV Primary Screen (AID 1347083). Also: nearly all actives have a fitted effect of over 80% in size. To be noted: cell viability, alamar blue fluorescence (LASV minigenome counter-screen); series mostly up to 57.5 µM.
Regarding `CC(C)(C)C(=O)OCOC(=O)[C@@H]1N2C(=O)[C@@H](NC(=O)[C@H](N)c3ccccc3)[C@H]2SC1(C)C`, the Potency entry was “inactive”.

On to `O=C1C(CCS(=O)c2ccccc2)C(=O)N(c2ccccc2)N1c1ccccc1` (centres undefined), for which the Potency result was “inactive”.

Turning to `NS(=O)(=O)c1cc2c(cc1Cl)NC(C1CC3C=CC1C3)NS2(=O)=O` (centres undefined), the Potency entry is “inactive”.

With `N[C@@H](Cc1cc(I)c(O)c(I)c1)C(=O)O`, the Potency result was “inactive”.

For the molecule `CCCCc1ccc2nc(NC(=O)OC)[nH]c2c1`, the Potency is 68.5 nM (active).

On to `O=c1[nH]c2ccccc2n1CCCN1CCN(C(c2ccccc2)c2ccccc2)CC1`, for which the Potency entry was “inactive”.

`Cc1c(N)c(=O)n(-c2ccccc2)n1C`: the Potency entry was “inactive”.

As to `CCN(CCCc1ccccc1)CCCc1ccccc1`, the Potency entry was “inactive”.

For `CC1=C(C(=O)O)N2C(=O)[C@@H](NC(=O)[C@H](N)C3=CCC=CC3)[C@H]2SC1`, the Potency entry was “inactive”.

With `CCCc1cc(C(N)=S)ccn1`, the Potency result was “inactive”.

For `CCC1NC(=O)c2cc(S(N)(=O)=O)c(Cl)cc2N1` (centres undefined), the Potency entry is “inactive”.

As for `Cc1[nH]c(C)c(Cl)c(=O)c1Cl`, the Potency entry is “inactive”.

For the molecule `CCN(CC)C(=O)c1cccc(C)c1`, the Potency result was “inactive”.

In the case of `CC(C)(C)CC(C)(C)c1ccc(O)c(Cc2ccc(Cl)cc2Cl)c1`, the Potency result was “inactive”.

Take `COc1ccc(CCC(C)=O)cc1`: the Potency result was “inactive”.

For the molecule `CCN1CCCC(OC(=O)C(c2ccccc2)c2ccccc2)C1` (centres undefined), the Potency entry was “inactive”.

With `Nc1ccn([C@H]2CC[C@@H](CO)O2)c(=O)n1`, the Potency entry is “inactive”.

As for `CC(C(=O)O)c1ccc(CC2CCCC2=O)cc1` (centres undefined), the Potency entry is “inactive”.

Consider `CCC(=O)O[C@]1(C(=O)COC)[C@@H](C)C[C@H]2[C@@H]3CCC4=CC(=O)C=C[C@]4(C)C3(F)[C@@H](O)C[C@@]21C` (some centres undefined), for which the Potency result was “inactive”.

As to `O=C(CS)Nc1ccccc1`, the Potency result is “inactive”.

`OC[C@H]1O[C@@H](OCCc2ccc(O)cc2)[C@H](O)[C@@H](O)[C@H]1O`: the Potency entry was “inactive”.

For the molecule `C[C@@]12CCC[C@H]1[C@@H]1CC[C@H]3C[C@@H](O)CC[C@]3(C)[C@H]1CC2`, the Potency result was “inactive”.

Take `CCOC(CN1CCN(CC(C)C(=O)c2ccccc2)CC1)c1ccccc1` (centres undefined): the Potency result was “inactive”.

As to `Cc1cc(C(C)(C)C)c(O)c(C)c1CC1=NCCN1`, the Potency result was “inactive”.

Take `c1ccc(CC2=NCCN2)cc1`: the Potency entry was “inactive”.

Take `c1ccc(CCNc2nc(-c3ccccc3)cs2)cc1`: the Potency result was “inactive”.

On to `COc1ccc(/C=C/C(=O)c2ccc(OC)cc2OC)cc1`, for which the Potency result is “inactive”.

Take `Nc1nc2ccccc2n1Cc1ccc(F)cc1`: the Potency result is “inactive”.

For the molecule `O=C(O)c1cccc(-c2noc(-c3ccccc3F)n2)c1`, the Potency entry was “inactive”.

Regarding `CC(=O)N(CC(=O)N(C)C)c1ccccc1`, the Potency entry is “inactive”.

As for `Oc1ccc(C(O)CNCCCCCCNCC(O)c2ccc(O)c(O)c2)cc1O` (centres undefined), the Potency result is “inactive”.

Take `CCOC(=O)OCC/C(SC(=O)OCC)=C(\C)N(C=O)Cc1cnc(C)nc1N`: the Potency entry is “inactive”.

With `CN1CCC(=C2c3ccccc3CCc3cccnc32)CC1`, the Potency entry is “inactive”.

Turning to `CCOCCOC(=O)/C=C/c1ccc(OC)cc1`, the Potency entry was “inactive”.

`COC(=O)C1=C(C)NC(C)=C(C(=O)OCCCN2CCC(c3ccccc3)(c3ccccc3)CC2)C1c1cccc([N+](=O)[O-])c1` (centres undefined): the Potency result was “inactive”.

With `c1ccc(OCc2ccc(CCCN3CCOCC3)cc2)cc1`, the Potency entry is “inactive”.

`CCOC(=O)c1ccc(C#Cc2ccc3c(c2)C(C)(C)CCS3)nc1`: the Potency result is “inactive”.

Regarding `Oc1c(Cl)cc(Cl)cc1Sc1cc(Cl)cc(Cl)c1O`, the Potency entry was “inactive”.

Take `CN(C)CCCOc1nn(Cc2ccccc2)c2ccccc12`: the Potency entry was “inactive”.

Values taken from PubChem BioAssay (NCATS).
